# Reference: PubChem BioAssay AID1851 (National Center for Advancing Translational Sciences (NCATS), 2009)
# Among all 16,000 compounds or so, about 5,100 (32%) were called active. Not shown: some 25% with an inconclusive outcome. Calls come from the whole dose curve; as a rule, active = well fitted curve in the direction sought with a large enough effect; inconclusive = small, poorly fitted or top-dose-only effect, or effect the other way; inactive = no such curve, though single readings can be large or run the other way. Some of the results follow.
# Target: Cytochrome P450 3A4 (Homo sapiens) (UniProt P08684)
# Sequence (P08684 whole entry, looked up): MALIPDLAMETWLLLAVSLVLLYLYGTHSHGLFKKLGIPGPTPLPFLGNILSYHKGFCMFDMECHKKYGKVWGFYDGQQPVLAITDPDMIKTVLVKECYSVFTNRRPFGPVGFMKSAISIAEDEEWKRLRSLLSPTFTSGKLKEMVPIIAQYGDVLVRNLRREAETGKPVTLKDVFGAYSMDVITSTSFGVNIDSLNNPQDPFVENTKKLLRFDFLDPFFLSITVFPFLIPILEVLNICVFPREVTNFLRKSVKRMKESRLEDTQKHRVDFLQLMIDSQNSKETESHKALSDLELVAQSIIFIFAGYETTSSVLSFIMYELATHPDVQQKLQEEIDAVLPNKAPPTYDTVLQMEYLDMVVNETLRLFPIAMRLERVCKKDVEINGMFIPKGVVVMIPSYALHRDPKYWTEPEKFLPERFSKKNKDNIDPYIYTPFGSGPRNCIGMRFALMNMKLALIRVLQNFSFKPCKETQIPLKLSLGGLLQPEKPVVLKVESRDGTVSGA
# Test: Cytochrome panel assay with activity outcomes
# Details: recombinant CYP, pro-luciferin dealkylation, luminescence, p450-cyp3a4; series mostly up to 57.1 µM; activity, negative = inhibition: at the top concentration
# % is set by controls: 0 for no effect and ±100 for the full control effect.
Structure (SMILES),AC50,"activity, negative = inhibition"
CC(=O)c1ccc(NC(=O)C2CC(c3ccc(F)cc3)=NO2)cc1 (stereo not drawn),,-15.6% (inactive)
CC(C)C(O)(C(C)C)C(C)C,,-4.9% [at 11.4 µM] (inactive)
CO[C@H]1COC(=O)C/C=C\[C@H](C)[C@@H](NS(=O)(=O)c2ccc(C)cc2)COC(=O)CCC[C@@H]1C,3.98 µM (active),
O=c1n(-c2ccccc2)c(=O)n2n1CC[C@H]1/C(=N\OCc3ccccc3)[C@H]3O[C@@H]3[C@@H](O)[C@@H]12,,-7.77% [at 11.4 µM] (inactive)
COc1ccccc1N(CC(=O)NCC1CCCO1)C(=O)CNS(=O)(=O)c1ccc(C)cc1 (stereo not drawn),7.94 µM (active),
O=C(/C=C/c1ccccc1)NC(NC(=S)Nc1ccc(Cl)cc1)C(Cl)(Cl)Cl (stereo not drawn),4.47 µM (active),
CC(C)C(=O)NCCc1nc2ccccc2n1CCCOc1ccc(Cl)cc1,11.2 µM (active),
O=C(Cc1ccc(Cl)cc1)Nc1cccc(-c2nnc(-c3ccco3)o2)c1,7.94 µM (active),
O=C1c2ccccc2C(=O)N1CC1CCCO1 (stereo not drawn),,-1.63% (inactive)
CN1CCc2cc(Cl)c(O)cc2[C@@H](c2ccccc2)C1,,-0.12% (inactive)
CSc1ncnc2c1ncn2[C@@H]1O[C@@H](CO)[C@H](O)O[C@@H]1O,,-26.2% [at 11.4 µM] (inactive)
O=C(O)CSc1cc(C(F)(F)F)nc(-c2ccccn2)n1,,-5.8% (inactive)
O=C1OCc2cccc3cccc1c23,,10.8% (inactive)
CC(C)(C)C(=O)N1CCc2cc(-c3csc(N)n3)ccc21,8.91 µM (active),
O=C(O)[C@@H]1CCCN1Cc1cc2ccccc2c2ccccc12,,-12.1% [at 11.4 µM] (inactive)
COc1ccc(C(=O)NNC(=S)NC(=O)c2ccco2)cc1,,9.96% [at 2.29 µM] (inactive)
Cc1ccc(SCc2nnc(NC(=O)c3ccccc3)s2)cc1,,6.01% (inactive)
COc1cccc(-c2nccc(NCc3ccc(OC)cc3OC)n2)c1,3.16 µM (active),
COc1cccc(Cn2c(=O)cnc3cnc(OCc4ccccc4)nc32)c1,12.6 µM (active),
CN(C)c1ccc(-c2nc(NCc3cccnc3)c3ccccc3n2)cc1,2 µM (active),
CCOc1cc(/C=N/NC(=O)CN2CCCCC2)ccc1OCc1ccccc1,,-6.35% [at 2.29 µM] (inactive)
O=C(c1sc2ccccc2c1Cl)N(Cc1ccccc1)C1CCS(=O)(=O)C1 (stereo not drawn),11.2 µM (active),
CC(C)c1ccc(OCc2ccc(C(=O)N3CCN(c4ccccn4)CC3)cc2)cc1,,-15.4% (inactive)
CCOC(=O)c1c(-c2ccccc2)nc2ccc(Cl)cn12,,-22.1% (inactive)
Cc1ccc2nc(Nc3nc(-c4ccccc4)cc(=O)[nH]3)nc(C)c2c1,2.51 µM (active),
COC(=O)[C@@]1(Cc2ccc(F)cc2)[C@H]2c3cc(C(=O)N4CCCC4)n(Cc4ccccn4)c3C[C@H]2CN1C(=O)c1ccccc1,1 µM (active),
CN1CCN(CCCBr)CC1,,9.1% [at 11.4 µM] (inactive)
CCOC(=O)C1=C(C)NC2(O)c3ccccc3C(=O)C12O (stereo not drawn),,8.09% (inactive)
